# Measurements: the supplement of paper PMC4466140
# Experiments:
# Assay in all cases: SPOT peptide array binding signal intensity (averaged, normalized) (arbitrary units (background-subtracted, floor 0; scale differs between SH3 domains)); higher = stronger binding of the SH3 domain to the peptide
# SpBzz1-D2 = biological target: SpBzz1-D2
# Method in brief: (§1)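 GST-fused SH3 domains, from four yeast species, were produced in E. coli BL21(DE3) and captured on glutathione Sepharose. Membranes of cellulose carrying synthetic 15-mer peptides, in which cysteines had been replaced by serines, were exposed to each domain at 10 μg/ml overnight at 4°C in TBS-based blocking buffer. After anti-GST antibody, an HRP anti-mouse secondary and luminol, spots were imaged and quantified using Genespotter. Binding signal is normalized and background-subtracted spot intensity, averaged over replicates, in arbitrary units that differ between domains.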
# SpCyk3 = biological target: SpCyk3
# Method in brief: as §1
# SpHof1 = biological target: SpHof1
# Method in brief: as §1
# SpHof1-2 = biological target: SpHof1-2
# Method in brief: as §1
# SpHof1-3 = biological target: SpHof1-3
# Method in brief: as §1
# SpHse1 = biological target: SpHse1
# Method in brief: as §1
# SpLsb1 = biological target: SpLsb1
# Method in brief: as §1
# SpLsb4 = biological target: SpLsb4
# Method in brief: as §1
# SpMyo1 = biological target: SpMyo1
# Method in brief: as §1
# SpNbp2 = biological target: SpNbp2
# Method in brief: as §1
# SpPex13 = biological target: SpPex13
# Method in brief: as §1
# SpRvs167 = biological target: SpRvs167
# Method in brief: as §1
# SpSla1-D1-D2 = biological target: SpSla1-D1-D2
# Method in brief: as §1
# SpSla1-D3 = biological target: SpSla1-D3
# Method in brief: as §1
# AgAbp1 = biological target: AgAbp1
# Method in brief: as §1
# AgBbc1 = biological target: AgBbc1
# Method in brief: as §1
# AgBem1-D1 = biological target: AgBem1-D1
# Method in brief: as §1
# AgBzz1-D1 = biological target: AgBzz1-D1
# Method in brief: as §1
# AgBzz1-D2 = biological target: AgBzz1-D2
# Method in brief: as §1
# AgCyk3 = biological target: AgCyk3
# Method in brief: as §1
# AgFus1 = biological target: AgFus1
# Method in brief: as §1
# AgHof1 = biological target: AgHof1
# Method in brief: as §1
# AgHse1 = biological target: AgHse1
# Method in brief: as §1
# AgLsb1 = biological target: AgLsb1
# Method in brief: as §1
# AgLsb4 = biological target: AgLsb4
# Method in brief: as §1
# AgMyo5 = biological target: AgMyo5
# Method in brief: as §1
# AgNbp2 = biological target: AgNbp2
# Method in brief: as §1
# AgRvs167 = biological target: AgRvs167
# Method in brief: as §1
# AgSho1 = biological target: AgSho1
# Method in brief: as §1
# AgSla1-D1-D2 = biological target: AgSla1-D1-D2
# Method in brief: as §1
# AgSla1-D3 = biological target: AgSla1-D3
# Method in brief: as §1
# CaAbp1-D1 = biological target: CaAbp1-D1
# Method in brief: as §1
# CaAbp1-D2 = biological target: CaAbp1-D2
# Method in brief: as §1
# CaBbc1 = biological target: CaBbc1
# Method in brief: as §1
# CaBem1-D1 = biological target: CaBem1-D1
# Method in brief: as §1
# CaBzz1-D1 = biological target: CaBzz1-D1
# Method in brief: as §1
# CaBzz1-D2 = biological target: CaBzz1-D2
# Method in brief: as §1
# CaCyk3 = biological target: CaCyk3
# Method in brief: as §1
# CaFus1 = biological target: CaFus1
# Method in brief: as §1
# CaHof1 = biological target: CaHof1
# Method in brief: as §1
# CaHse1 = biological target: CaHse1
# Method in brief: as §1
# CaLsb1 = biological target: CaLsb1
# Method in brief: as §1
# CaLsb4 = biological target: CaLsb4
# Method in brief: as §1
# CaMyo5 = biological target: CaMyo5
# Method in brief: as §1
# CaNbp2 = biological target: CaNbp2
# Method in brief: as §1
# CaRvs167 = biological target: CaRvs167
# Method in brief: as §1
# CaRvs167-3 = biological target: CaRvs167-3
# Method in brief: as §1
# CaSho1 = biological target: CaSho1
# Method in brief: as §1
# CaSla1-D1-D2 = biological target: CaSla1-D1-D2
# Method in brief: as §1
# CaSla1-D3 = biological target: CaSla1-D3
# Method in brief: as §1
# ScAbp1 = biological target: ScAbp1
# Method in brief: as §1
# ScBbc1 = biological target: ScBbc1
# Method in brief: as §1
# ScBem1-D1 = biological target: ScBem1-D1
# Method in brief: as §1
# ScBzz1-D1 = biological target: ScBzz1-D1
# Method in brief: as §1
# ScBzz1-D2 = biological target: ScBzz1-D2
# Method in brief: as §1
# ScCyk3 = biological target: ScCyk3
# Method in brief: as §1
# ScFus1 = biological target: ScFus1
# Method in brief: as §1
# ScHof1 = biological target: ScHof1
# Method in brief: as §1
# ScHse1 = biological target: ScHse1
# Method in brief: as §1
# ScLsb1 = biological target: ScLsb1
# Method in brief: as §1
# ScLsb2 = biological target: ScLsb2
# Method in brief: as §1
# ScLsb3 = biological target: ScLsb3
# Method in brief: as §1
# ScLsb4 = biological target: ScLsb4
# Method in brief: as §1
# ScMyo3 = biological target: ScMyo3
# Method in brief: as §1
# ScMyo5 = biological target: ScMyo5
# Method in brief: as §1
# ScNbp2 = biological target: ScNbp2
# Method in brief: as §1
# ScPex13 = biological target: ScPex13
# Method in brief: as §1
# ScRvs167 = biological target: ScRvs167
# Method in brief: as §1
# ScSho1 = biological target: ScSho1
# Method in brief: as §1
# ScSla1-D1-D2 = biological target: ScSla1-D1-D2
# Method in brief: as §1
# ScSla1-D3 = biological target: ScSla1-D3
# Method in brief: as §1
# SpAbp1-D1 = biological target: SpAbp1-D1
# Method in brief: as §1
# SpBbc1 = biological target: SpBbc1
# Method in brief: as §1
# SpBzz1-D1 = biological target: SpBzz1-D1
# Method in brief: as §1
binder,measurement,setting,value
TKPTPPPKPSHLKPK,SPOT peptide array binding signal intensity,SpBzz1-D2,≤ 0
same,SPOT peptide array binding signal intensity,SpCyk3,≤ 0
same,SPOT peptide array binding signal intensity,SpHof1,2
same,SPOT peptide array binding signal intensity,SpHof1-2,≤ 0
same,SPOT peptide array binding signal intensity,SpHof1-3,64
same,SPOT peptide array binding signal intensity,SpHse1,9.25
same,SPOT peptide array binding signal intensity,SpLsb1,251
same,SPOT peptide array binding signal intensity,SpLsb4,43.5
same,SPOT peptide array binding signal intensity,SpMyo1,≤ 0
same,SPOT peptide array binding signal intensity,SpNbp2,2.5
same,SPOT peptide array binding signal intensity,SpPex13,7
same,SPOT peptide array binding signal intensity,SpRvs167,142
same,SPOT peptide array binding signal intensity,SpSla1-D1-D2,≤ 0
same,SPOT peptide array binding signal intensity,SpSla1-D3,2.5
NRARYLPQNPDIIAG,SPOT peptide array binding signal intensity,AgAbp1,≤ 0
same,SPOT peptide array binding signal intensity,AgBbc1,≤ 0
same,SPOT peptide array binding signal intensity,AgBem1-D1,≤ 0
same,SPOT peptide array binding signal intensity,AgBzz1-D1,9
same,SPOT peptide array binding signal intensity,AgBzz1-D2,19
same,SPOT peptide array binding signal intensity,AgCyk3,≤ 0
same,SPOT peptide array binding signal intensity,AgFus1,8
same,SPOT peptide array binding signal intensity,AgHof1,3.5
same,SPOT peptide array binding signal intensity,AgHse1,85
same,SPOT peptide array binding signal intensity,AgLsb1,1
same,SPOT peptide array binding signal intensity,AgLsb4,7
same,SPOT peptide array binding signal intensity,AgMyo5,0.5
same,SPOT peptide array binding signal intensity,AgNbp2,≤ 0
same,SPOT peptide array binding signal intensity,AgRvs167,0.5
same,SPOT peptide array binding signal intensity,AgSho1,1
same,SPOT peptide array binding signal intensity,AgSla1-D1-D2,2
same,SPOT peptide array binding signal intensity,AgSla1-D3,3.25
same,SPOT peptide array binding signal intensity,CaAbp1-D1,≤ 0
same,SPOT peptide array binding signal intensity,CaAbp1-D2,≤ 0
same,SPOT peptide array binding signal intensity,CaBbc1,≤ 0
same,SPOT peptide array binding signal intensity,CaBem1-D1,≤ 0
same,SPOT peptide array binding signal intensity,CaBzz1-D1,58
same,SPOT peptide array binding signal intensity,CaBzz1-D2,26.5
same,SPOT peptide array binding signal intensity,CaCyk3,≤ 0
same,SPOT peptide array binding signal intensity,CaFus1,29
same,SPOT peptide array binding signal intensity,CaHof1,≤ 0
same,SPOT peptide array binding signal intensity,CaHse1,13.8
same,SPOT peptide array binding signal intensity,CaLsb1,1
same,SPOT peptide array binding signal intensity,CaLsb4,4
same,SPOT peptide array binding signal intensity,CaMyo5,4.25
same,SPOT peptide array binding signal intensity,CaNbp2,59
same,SPOT peptide array binding signal intensity,CaRvs167,4.17
same,SPOT peptide array binding signal intensity,CaRvs167-3,1.75
same,SPOT peptide array binding signal intensity,CaSho1,17.5
same,SPOT peptide array binding signal intensity,CaSla1-D1-D2,≤ 0
same,SPOT peptide array binding signal intensity,CaSla1-D3,≤ 0
same,SPOT peptide array binding signal intensity,ScAbp1,7.5
same,SPOT peptide array binding signal intensity,ScBbc1,≤ 0
same,SPOT peptide array binding signal intensity,ScBem1-D1,7
same,SPOT peptide array binding signal intensity,ScBzz1-D1,7
same,SPOT peptide array binding signal intensity,ScBzz1-D2,≤ 0
same,SPOT peptide array binding signal intensity,ScCyk3,3
same,SPOT peptide array binding signal intensity,ScFus1,≤ 0
same,SPOT peptide array binding signal intensity,ScHof1,1.5
same,SPOT peptide array binding signal intensity,ScHse1,647
same,SPOT peptide array binding signal intensity,ScLsb1,1.5
same,SPOT peptide array binding signal intensity,ScLsb2,≤ 0
same,SPOT peptide array binding signal intensity,ScLsb3,58
same,SPOT peptide array binding signal intensity,ScLsb4,≤ 0
same,SPOT peptide array binding signal intensity,ScMyo3,≤ 0
same,SPOT peptide array binding signal intensity,ScMyo5,9.25
same,SPOT peptide array binding signal intensity,ScNbp2,≤ 0
same,SPOT peptide array binding signal intensity,ScPex13,2.75
same,SPOT peptide array binding signal intensity,ScRvs167,5.83
same,SPOT peptide array binding signal intensity,ScSho1,87.5
same,SPOT peptide array binding signal intensity,ScSla1-D1-D2,≤ 0
same,SPOT peptide array binding signal intensity,ScSla1-D3,≤ 0
same,SPOT peptide array binding signal intensity,SpAbp1-D1,≤ 0
same,SPOT peptide array binding signal intensity,SpBbc1,≤ 0
same,SPOT peptide array binding signal intensity,SpBzz1-D1,31.5
same,SPOT peptide array binding signal intensity,SpBzz1-D2,0.75
same,SPOT peptide array binding signal intensity,SpCyk3,≤ 0
same,SPOT peptide array binding signal intensity,SpHof1,32.8
same,SPOT peptide array binding signal intensity,SpHof1-2,13
same,SPOT peptide array binding signal intensity,SpHof1-3,251
same,SPOT peptide array binding signal intensity,SpHse1,204
same,SPOT peptide array binding signal intensity,SpLsb1,2
same,SPOT peptide array binding signal intensity,SpLsb4,38
same,SPOT peptide array binding signal intensity,SpMyo1,7
same,SPOT peptide array binding signal intensity,SpNbp2,3
same,SPOT peptide array binding signal intensity,SpPex13,1
same,SPOT peptide array binding signal intensity,SpRvs167,5.67
same,SPOT peptide array binding signal intensity,SpSla1-D1-D2,≤ 0
same,SPOT peptide array binding signal intensity,SpSla1-D3,≤ 0
